High-throughput results deposited in PubChem BioAssay by National Center for Advancing Translational Sciences (NCATS).
IMPase cell inh: cell-permeable inhibitors of inositol monophosphatase (IMPase) | P97697 | CHO-M1 cells, IP1 accumulation, HTRF TR-FRET ratio | inhibition (IP1 accumulation), % at 46.1 µM | 120,000 tested, under 10 active; active means well fitted curve in the direction sought with a large enough effect in the signal ratio, not every such curve was filed as active; inconclusive means small, poorly fitted or top-dose-only effect, or a change in a side signal; inactive means no such curve, though single readings can be large or run the other way; the % refers to the signal ratio;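 further: cells stimulated with carbachol in lithium chloride buffer; plate controls were DMSO basal wells for no effect and reference inhibitor wells for full effect; higher means more IMPase inhibition seen as more IP1 and lower FRET ratio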
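Measured: the HTRF emission ratio (665/620 nm) plus the 620 nm donor channel, each fitted to the Hill equation to give AC50. Cells were CHO-M1 given compounds up to 46 uM and a 30 min carbachol stimulation at 37C.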
ALDH1A1 inh: blocks purified human ALDH1A1 activity; AID 1030; Purified ALDH1A1, NADH fluorescence, propionaldehyde substrate; P00352; Potency, µM (highest dose often 75.3 µM), inactives show at the top dose activity, negative = inhibition, most hits filed as inhibitors; 7.3% of 220,000 active; active means well fitted inhibition curve with a large enough effect, not every such curve was filed as active; inconclusive means small, poorly fitted or top-dose-only effect, or another doubt; inactive means no such curve, though single readings can be large or run the other way;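 further: potency means the concentration at half of the fitted maximal effect; plate controls were no enzyme wells and a reference inhibitor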
Target sequence (P00352 whole entry, looked up): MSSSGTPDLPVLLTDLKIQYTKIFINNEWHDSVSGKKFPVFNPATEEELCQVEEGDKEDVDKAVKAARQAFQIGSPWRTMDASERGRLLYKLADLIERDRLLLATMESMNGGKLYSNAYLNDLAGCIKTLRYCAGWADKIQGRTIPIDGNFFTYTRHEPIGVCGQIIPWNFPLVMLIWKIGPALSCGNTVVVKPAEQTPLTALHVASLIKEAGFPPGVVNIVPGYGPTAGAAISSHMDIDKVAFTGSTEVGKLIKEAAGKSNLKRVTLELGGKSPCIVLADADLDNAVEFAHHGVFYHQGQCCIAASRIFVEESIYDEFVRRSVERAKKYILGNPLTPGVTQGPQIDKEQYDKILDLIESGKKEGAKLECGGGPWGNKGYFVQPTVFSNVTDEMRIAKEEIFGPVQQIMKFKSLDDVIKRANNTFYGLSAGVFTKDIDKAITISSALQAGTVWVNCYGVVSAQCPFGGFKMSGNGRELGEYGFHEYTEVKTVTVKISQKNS
HPGD inh: inhibitors of human 15-hydroxyprostaglandin dehydrogenase (HPGD); P15428; purified HPGD, NADH fluorescence kinetic, PGE2 substrate; Potency, µM, for inactives: at the highest dose activity change, negative = inhibition, actives largely listed as inhibitors; 4.3% of 150,000 active; active means well fitted inhibition curve with a large enough effect, not every such curve was filed as active; inconclusive means small, poorly fitted or top-dose-only effect, or another doubt; inactive means no such curve, though single readings can be large or run the other way; further: potency means the concentration at half of the fitted maximal effect
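20 nM HPGD preincubated 15 min at room temperature with compound in 50 mM Tris-HCl pH 8, 0.01% Tween 20. Started with 1 mM NAD+ and 30 uM prostaglandin E2; NADH fluorescence (360/450 nm) read 5 times over 30-s intervals, last minus first.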
NPSR antagonist: blocks cAMP signaling of the human neuropeptide S receptor | CHO-NPSR cells, cAMP TR-FRET, antagonist mode | Potency, µM (titrated, usually from 38.3 µM), for inactives: at the top dose activity change, negative = inhibition, usual class: inhibitors | 1% of 220,000 active; further: potency means the concentration at half of the fitted maximal effect; nearly all actives have a fitted effect of over 50% in size
IMPase Li inh: IMPase inhibition in cells with lithium potentiation | CHO-M1 cells, IP1 TR-FRET (IP-One), carbachol + lithium | Potency, µM (doses to about 59.4 µM), without a hit: at the top dose activity, negative = IMPase inhibition, usual class: inhibitors | 0.35% of 210,000 active | AID 1457;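 further: IP1 builds up when IMPase is blocked and the TR-FRET signal falls; potency means the concentration at half of the fitted maximal effect; plate controls were basal vehicle for no effect and high inhibitor control for full effect; nearly all actives have a fitted effect of over 50% in size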
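Lithium-sensitised IP1 accumulation assay; M1-expressing CHO cells treated 30 min at 37C with compound. Competitive antibody detection by time-resolved FRET followed a 10 min room-temperature lysis step.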
ALOX12 inhib: blocks human 12-lipoxygenase activity. purified 12-hLO, xylenol orange hydroperoxide absorbance. AID 1452. 0.12% of 150,000 active. Potency, µM (series often up to 57.1 µM), for inactives: at the highest dose activity change, negative = inhibition, actives largely listed as inhibitors; further: potency means the concentration at half of the fitted maximal effect; nearly all actives have a fitted effect of over 55% in size
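Xylenol orange chromogenic assay: hydroperoxide from 12hLO oxidises Fe(II), giving red-shifted Fe(III)-XO absorbance. Conditions: 150 nM enzyme, 40 uM arachidonic acid, 25 mM Hepes pH 7.0, 0.01% Triton X-100, 30 min, room temperature.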
* = called active by the depositor; ? = inconclusive; / = no result given; [ ] = another dose, or the depositor's remark. Shown are actives, neighbours in structure and some others; about 8.9% of the full set was active somewhere. Unless noted, the call rests on the fitted dose curve; in most records, active means well fitted curve in the direction sought with a large enough effect; inconclusive means small, poorly fitted or top-dose-only effect, or another doubt; inactive means no such curve, though single readings can be large; an effect the other way counts as inactive or inconclusive. Unless noted, on the % scale 0 is the no-effect control and ±100 the full control effect.

SMILES	IMPase cell inh	ALDH1A1 inh	HPGD inh	NPSR antagonist	IMPase Li inh	ALOX12 inhib
O=C(Cn1ncc2ccccc21)N1CCc2ccccc21	-0.5	2.1%	-4.2%	-2.2%[46.1 µM]	25.9%[38.3 µM]	0.3%
COc1ccc(CCN2C(=O)CC(NCCc3ccc(S(N)(=O)=O)cc3)C2=O)cc1OC (centres undefined)	-1.0	10µM*	-2.2%	0.6%[46.1 µM]	17.3%[38.3 µM]	-8.4%
COc1ccc(NCc2ccc([N+](=O)[O-])s2)c(OC)c1	/	25.1µM*	-14.2%	-3.5%	2.0%	-6.6%
CC1CC1C(=O)Nc1nc(-c2ccccn2)cs1 (centres undefined)	1.9	10µM*	14.1µM*	-8.2%[46.1 µM]	30.5%[38.3 µM]	-8.2%
CCOCc1nnc(NC(=O)c2cc(C(=O)OC)cc([N+](=O)[O-])c2)s1	/	-12.4%	/	-20.6%	-12.1%	/
O=C1NC(=O)/C(=C/c2cccc([N+](=O)[O-])c2)N1	/	/	/	14.2%	/	/
CN(C)c1ccc(C=Nc2cnn(C)c2C(N)=O)cc1	1.9	3.55µM*	-29.3%	2.8%[46.1 µM]	38.9%[38.3 µM]	2.1%
CCOc1cccc(/C=N/NC(=O)CC2C(=O)NN=C2C)c1O (centres undefined)	/	0.0%	/	15.3%	7.3%	/
O=C(O)CN1C(=O)C2C3CC(C2C1=O)C1C(c2ccccc2)c2sc(=O)[nH]c2SC31 (centres undefined)	/	8.9%	-1.8%	14.3%	-2.2%	-1.7%
Cc1ccc2nc(-c3ccc(NC(=O)CN4C(=O)c5ccccc5C4=O)cc3)sc2c1	-10.4	?	?	-56.2%	?	-0.7%
COc1ccc(NCc2nnc(SCC(=O)Nc3cc(C)cc(C)c3)o2)cc1	-2.0	3.16µM*	-29.4%	-11.0%[46.1 µM]	41.2%[38.3 µM]	-3.7%
COc1ccccc1N/N=C/c1ccc2c(c1)OCO2	/	?	15.8µM*	3.5%	1.3%	-4.3%
COc1ccc(N2CCN(C(=O)CSc3nnc(Cn4nnc5ccccc54)n3C)CC2)cc1	-0.1	14.1µM*	-14.7%	-2.7%[46.1 µM]	20.5%[38.3 µM]	-3.3%
Cc1cc(C)c(S(=O)(=O)/N=C2/C=C(SCC(=O)O)C(=O)c3ccccc32)cc1C	/	7.08µM*	/	3.9%	6.9%	/
O=c1c2nnn(Cc3ccc(Cl)cc3)c2ncn1Cc1ccc(F)cc1	4.1	-2.5%	28.2µM*	-19.5%[46.1 µM]	9.5%	-13.2%
CC1(C)CC(=O)c2c(oc3cc(O)c(O)cc23)C1	1.7	2µM*	6.31µM*	-6.9%[46.1 µM]	14.4%	-17.6%
OC(c1ccc(Cl)cc1)c1nnc(-c2ccccc2)o1 (centres undefined)	-9.7	0.4%	17.8µM*	-21.8%[46.1 µM]	-3.7%[38.3 µM]	-12.5%
COc1cccc(C(=O)Nc2cc(C)ccc2NC(=O)COc2ccccc2)c1	0.6	14.1µM*	/	-14.0%[46.1 µM]	/	-7.0%
O=C(Nc1ccc(Cl)cn1)c1cc2ccccc2o1	13.9	-6.1%	-18.5%	-14.5%[46.1 µM]	16.7%[38.3 µM]	-0.6%
CCOc1cc(NC(=S)NCC2CCCO2)c(OCC)cc1NC(=O)C1CC1 (centres undefined)	/	-5.8%	/	4.4%	4.4%	/
N#CCC(=O)Nn1c(=S)[nH]c2ccccc2c1=O	/	9.2%	/	9.0%	-1.0%	/
O=c1c(-c2cc(F)cc(F)c2)nc2cncnc2n1Cc1ccccc1Cl	/	-13.3%	/	/	21.4%	/
O=C1C(=Cc2cccs2)C(=O)c2ccccc21	/	?	?	25.0%	9.5%	2.0%
COc1cc(NC(=O)CCc2c(C)nc3nc(C)nn3c2C)cc(OC)c1	1.5	-5.9%	-21.1%	-0.4%[46.1 µM]	39.0%[38.3 µM]	9.9%
CCOC(=O)n1c(=O)[nH]c2ccc(Br)cc21	/	5.2%	/	4.6%	-1.5%	/
SMILES	IMPase cell inh	ALDH1A1 inh	HPGD inh	NPSR antagonist	IMPase Li inh	ALOX12 inhib
COc1ccc(CNC(=O)c2cccs2)cc1	0.5	?	14.1µM*	-6.3%[46.1 µM]	-22.0%[38.3 µM]	-9.0%
COc1ccccc1C1CC(=O)Nc2cc3c(cc21)OCCO3 (centres undefined)	2.7	?	31.6µM*	28.7%[46.1 µM]	45.2%[38.3 µM]	-1.4%
CC(C)OC(=O)c1nn2c(C(F)(F)F)cc(-c3ccc(Br)o3)nc2c1Br	5.7	17.8µM*	/	-9.7%[46.1 µM]	/	-7.3%
CCSc1nnc(NC(=O)CSc2nnc(Cc3cccn3C)n2-c2ccc(F)cc2)s1	-25.9	17.1%	/	-16.6%[46.1 µM]	/	-9.9%
Cc1nc2ccccc2n1CC(=O)N1CC(=O)Nc2ccccc21	4.0	?	-2.7%	0.8%[46.1 µM]	9.2%[38.3 µM]	-2.8%
CCOC(=O)/C(C(=O)Nc1ccc(Br)cc1)=C1/NC(C)(C)Cc2ccccc21	/	?	-14.6%	-31.8%	9.6%	-0.8%
C/C=C/c1ccc(OCCn2cncn2)c(OC)c1	-1.8	25.1µM*	-5.0%	0.0%[46.1 µM]	-0.1%	-14.3%
O=C(/C=C/c1ccncc1)c1ccc(NC(=O)c2ccccc2F)cc1	/	?	25.1µM*	-56.8%	12.2%	-1.5%
Cc1ccc2nc(NC(=O)CN3CCOCC3)sc2c1	1.7	-3.7%	-7.6%	-1.8%[46.1 µM]	4.9%[38.3 µM]	-2.9%
CCCCS(=O)(=O)Nc1ccc2ncn(C)c(=O)c2c1	-7.9	?	?	-9.0%[46.1 µM]	14.9%[38.3 µM]	0.3%
CC1=CC(C)(C)N2C(=O)C(=O)c3cc(OC(=O)c4ccco4)cc1c32	/	0.631µM*	/	-8.4%	27.2%	/
